The values that follow come from PubChem BioAssay (NCI).

Values joined by “and” are separate entries in the source; they are usually repeats but may differ in a detail not shown here. Equal values may be shown once. Compounds without any hit were thinned out: in the full panel of roughly 83,000, 20% have a hit.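 96-well plates, one dose, 48 hours. Percent growth reported; active if below 10.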 A number with no mark means an inactive call. Active and inactive are the calls of the source.

For this test, the system named is MDA-MB-468 breast. As to the kind of experiment: NCI-60 one-dose screen, 48 h (100 = growth as untreated, 0 = no growth, -100 = all killed). The following applies: 10 µM unless noted.
As to `CC(C)(C)c1ccc(C(O)CCCN2CCC(C(O)(c3ccccc3)c3ccccc3)CC2)cc1` (stereo not given), the growth is -97.1% (active).
For `Cc1ccc(-c2c3c(N)c4c(nc3nc3c2c(C)nn3-c2ccccc2)CCC4)cc1`, the growth was 53%.
As for `O=S(=O)(Nc1ccc2ccccc2c1)c1ccc(-c2cnc(C3CC3)o2)cc1`, the growth is 6.05% (active).
As for `Nc1cc2nc3ccccc3sc-2cc1=O`, the figure is 72.9%.
Then `COc1ccc(C(=O)Cn2c(C(=O)c3ccc(OC)cc3)nc3ccccc32)cc1`, with 17%; and `COc1cc(CC(=O)c2ccc(O)c(OC)c2)ccc1O`, with 101%.
For `O=C(NS(=O)(=O)c1ccc2ccccc2c1)n1cc(-c2ccncc2)c(-c2ccc(Cl)c(O)c2)n1`, the growth was 78.3%.
As for `C[N+](C)(C)CCCCCCCCCC[N+](C)(C)C`, the figure is 79.6%; as for `N#CC1=C(N)Oc2c(sc3c(Br)cccc23)C1c1ccc(F)cc1` (stereo not given), 11%.
`Oc1ccccc1C=Nc1ccc(N2CCN(c3ccccc3)CC2)cc1`: the growth was 108%.
As for `CC(C)(C)c1cc(C(=O)Nc2ccc(C(=O)NCCN)cc2)cc(C(C)(C)C)c1`, the figure is -39.5% (active); as for `CC(C)(C)CC(C)(C)Nc1c(-c2c(O)c3ccccc3oc2=O)nc2sccn12`, 86.6%.
Then `O=C(Nc1cccc(C2=NCCN2)c1)c1ccc(OCCCOc2ccc(C(=O)Nc3cccc(C4=NCCN4)c3)cc2)cc1`, with -24.4% (active).
On to `COc1cc(N=Nc2ccc(N)cc2)c(OC)cc1N=Nc1ccccc1.[Cl][Zn][Cl]`, for which the growth was 118%.
As for `O=Cc1ncc(-c2ccc(C(F)(F)F)cc2)c(NC2CCCCCC2)n1`, the figure is 2.41% [100 µM] (active).
As for `COc1cc(O)c2c(c1)/C=C/C[C@H](O)[C@H](O)C(=O)/C=C\C[C@H](C)OC2=O`, the figure is -24.3% (active); as for `CC/C=C\C[C@H](O)C/C=C1/C(=O)C=C[C@@H]1C/C=C\CCCC(=O)NC(C)C`, 1.98% (active); as for `COc1ccc(Cc2cc(-c3ccccc3)nn(Cc3ccccc3)c2=O)cc1OC`, 42.9%.
For `N#CC1c2ccccc2C=CN1C(=O)c1ccccc1` (stereo not given), the growth is 108% and 96.5%.
For `CCCSc1nc2ccc(C)cc2cc1/C=[N+](\[O-])c1ccccc1`, the growth was 88.4%.
Consider `COc1ccc(C2C3=C(COC3=O)N(CCO)c3cc4c(cc32)CCC4)cc1OC` (stereo not given), for which the growth is -17.1% (active).
As for `C#Cc1cccc(NC(=O)C2CCCN(C(=O)CCl)C2)c1` (stereo not given), the figure is 66.3% [8.25 µM].
As for `CCOC(=O)C(=Cc1ccccc1F)C(=O)OCC`, the figure is 76.7%; as for `CN1CCN(CCCOc2ccc3ncnc(Nc4ccc(Oc5cccc(F)c5)c(Cl)c4)c3c2)CC1`, -66% (active).
Then `COc1ccc(-c2ccc3c(N4CCOC[C@@H]4C)nc(N4CCOC[C@@H]4C)nc3n2)cc1CO`, with -27.4% (active).
As for `Oc1ccccc1/C=N\NC(=S)N/N=C/c1ccccc1O`, the growth is 32.2% and 11.3%.
Then `N#CCc1csc(Cc2ccccc2)n1`, with 107%.
As for `Clc1ccc([C@@H]2C[C@@H]3Cc4cc(Br)c5ccccc5c4N2O3)c(Cl)c1`, the figure is 59.2%; as for `COc1ccc(C=C2c3ccccc3-c3ccccc32)cc1`, 41.3%; as for `C=C1CC[C@@H]2[C@](C)(COC(C)=O)[C@H](OC(C)=O)CC[C@@]2(C)[C@@H]1CC(Nc1ccc(S(=O)(=O)Nc2nccs2)cc1)C1=CCOC1=O` (stereo not given in full), -59.9% (active).
Turning to `CC1(C=O)NC(=O)NC1=O` (stereo not given), the growth is 101%.
Regarding `COc1ccc(/C=C2\Oc3cc(OCCCN4CCCC4)ccc3C2=O)c(OC)c1`, the growth is 62%.
As for `O=C(Cc1ccccc1)C(F)(F)F`, the figure is 111%; as for `O=S(=O)(O)c1ccc(N=Nc2ccc(N=Nc3cccc4ccccc34)c(S(=O)(=O)O)c2)cc1`, 89.8%.
As for `c1ccc(-c2n(Cc3ccc4ccccc4c3)c3ccccc3[n+]2Cc2ccc3ccccc3c2)cc1`, the figure is -35.4% (active).
Regarding `Cc1nn(-c2ccccc2)c2nc3c(c(-c4ccc(Cl)cc4)c12)CNC1(CCSCC1)N3`, the growth was 93.1%.
Take `Cc1ccccc1-c1nc(C(Cl)Cl)nc2cc(-c3ccccc3)nn12`: the growth was 52.7%.
As for `COc1ccc(C(=O)/C=C/c2cc(-c3cc(OC)c(OC)c(OC)c3)n[nH]2)cc1OC`, the figure is -94.6% (active); as for `CSc1ccc(Cl)c(C(=O)Nc2sccc2C(N)=O)c1`, -7.28% (active).
`COc1ccc(/C=N/NC(=O)CSc2nc(-c3cnccn3)cc(-c3cccs3)c2C#N)cc1`: the growth is 83.1%.
